# A selection: hits, their analogues and other compounds. The true share with any hit is near 8.2%.
# KB-3-1 cytotox = kills parental KB-3-1 adenocarcinoma cells. KB-3-1 viability, CellTiter-Glo ATP luminescence, 72 h. Potency, µM (highest dose often 46.1 µM), actives largely listed as cytotoxic. 1.4% of 400,000 active. AID 1347075; further: on the % scale 0 is the no-effect control and ±100 the full control effect; nearly all actives have a fitted effect of over 60% in size
#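 Viability of parental KB-3-1 cells, measured by CellTiter-Glo luminescence, followed a 72 h incubation at 37 °C with pinned compounds in phenol-red-free DMEM containing 10% FBS.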
# MCF10A rereplic = inducers of DNA re-replication in MCF 10A breast cells; MCF 10A DNA re-replication, Hoechst nuclear intensity, 48 h; Potency, µM (top dose mostly 46.1 µM), inactives show at the highest dose activity, positive = re-replication, most hits filed as activators; 2.9% of 350,000 active; further: % of control where 0% means no effect; nearly all actives have a fitted effect of over 50% in size
# KB-V1 MDR tox = KB-V1 MDR subline cytotoxicity; KB-V1 MDR cells viability, CellTiter-Glo, 72 h; Potency, µM (titrated, usually from 46.1 µM), most hits filed as cytotoxic; 3.4% of 400,000 active; further: on the % scale 0 is the no-effect control and ±100 the full control effect; nearly all actives have a fitted effect of over 60% in size
#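 Readout: CellTiter-Glo luminescence, 10 min after addition. Cells: KB-V1 MDR subline, 72 h at 37 degrees C with compound. Analysis: corrected, normalized data fitted to concentration-effect curves.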
# ELG1 DNA repair = ELG1-dependent DNA repair inhibition; HEK293T ELG1-luciferase reporter, luminescence, 16 h; DNA damage induced by 5-fluorouridine; Potency, µM (series often up to 46.1 µM), without a hit: top-dose activity change, negative = inhibition, usual class: inhibitors; 2.3% of 330,000 active; further: on the % scale 0 is the no-effect control and ±100 the full control effect; nearly all actives have a fitted effect of over 55% in size
#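 Quantitative HTS, concentration-response format. 2,000 cells/well co-treated with 5-fluorouridine and compound, 16 hr in 5% CO2 at 37 °C; ONE-Glo luminescence read after 30 min.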
# SW480 rerep = induces DNA re-replication in SW480 colon adenocarcinoma cells | Potency, µM (doses to about 46.1 µM), without a hit: at the top dose re-replication activation, actives largely listed as activators | AID 624297 | SW480 DNA re-replication, Hoechst DNA content imaging, 48 h | 1.8% of 340,000 active; further: % of control where 0% means no effect; nearly all actives have a fitted effect of over 55% in size
#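 Image-based DNA-content assay: after two days of treatment, nuclei were labelled with the DNA dye Hoechst and imaged, and hits were compounds raising the count of nuclei showing high fluorescence intensity.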
# Numbers without * were called inactive; i = inactive; u = inconclusive; x = no result shown; [ ] = another dose, or the depositor's remark. The call rests on the fitted dose curve; in most records, active means well fitted curve in the direction sought with a large enough effect; inconclusive means small, poorly fitted or top-dose-only effect, or another doubt; inactive means no such curve, though single readings can be large; an effect the other way counts as inactive or inconclusive. Potency means the concentration at half of the fitted maximal effect.
SMILES,KB-3-1 cytotox,MCF10A rereplic,KB-V1 MDR tox,ELG1 DNA repair,SW480 rerep
CCOc1ccc2[nH]c(=O)c(CN(Cc3ccco3)C(=O)c3ccc(Br)cc3)cc2c1,u,16µM*,23µM*,-17%,u
Cc1ccc(N(CC(O)Cn2nc(C)cc2C)S(=O)(=O)c2ccc3ccccc3c2)cc1 (centres undefined),i,4%,5.8µM*,u,7%
COc1ccc(/C=c2\s/c(=C/C(=O)c3ccc(C)cc3)[nH]c2=O)cc1OC,i,13µM*,i,u,23%
COC(=O)C1=C(c2ccccc2)c2ccccc2S(=O)(=O)N1CC(=O)Nc1ccccc1Cl,i,x,i,x,x
Cn1nc(C2CC2)cc1NC(=O)C1(C)CCN1C(=O)c1ccccc1CCc1ccccc1 (centres undefined),i,x,i,x,x
Cc1ccc(Sc2nnc(Cc3ccccc3)c3ccccc23)cc1,i,u,u,u,u
COc1ccc(-c2noc(CSc3nc(-c4ccccc4)cc(=O)[nH]3)n2)cc1OC,i,u,i,-4%,-4%
Cc1ccc(CNC(=O)C2c3ccccc3C(=O)N3CCc4ccccc4C23)o1 (centres undefined),i,18µM*,i,-6%,u
O=C(N/N=C/c1cccnc1)c1cccc(Cl)c1,i,-4%,u,0%,-14%
CCn1c(=O)cc(SCC(=O)Nc2ccc(C)c(F)c2)c2ccccc21,i,x,i,x,x
Cc1cc(C)c2[nH]c(=O)c(C(c3nnnn3C(C)(C)C)N(Cc3ccco3)CC3CCCO3)cc2c1 (centres undefined),i,-13%,i,-5%,-1%
O=CNc1cc(-c2cccc(F)c2)cn2c(-c3ccc(F)c(Cl)c3)cnc12,u,x,23µM*,x,x
CC(=O)Nc1ccc(/C=C/c2nc3ccccc3s2)cc1,i,x,i,x,x
COc1ccc(Nc2nc(Nc3ccc(OC)cc3)nc(-n3[nH]c(=O)c(C)c3C)n2)cc1,i,u,1.2µM*,2.3µM*,13%
c1ccc(-c2cccc(-c3ccccn3)n2)nc1,u,u,1.8µM*,u,u
Cc1ccccc1C(=O)Nc1cccc(NC(=O)c2ccc(-c3ccc(Br)cc3)o2)c1,i,u,i,9.2µM*,22%
CCOC(=O)c1nc(NCCc2ccccc2)sc1C,i,2.1µM*,i,23%,6%
Cn1c(-c2ccc3c(c2)OCO3)cnc1N,i,u,u,21%,-1%
Cc1sc2nc(SCc3ccccc3)n(Cc3ccco3)c(=O)c2c1C,i,9.2µM*,i,-6%,6%
C=Cc1ccc(Cn2c(C(=O)O)c(CNCc3cccs3)c3ccc(C)cc32)cc1,i,x,i,x,x
OCCNc1nc(Nc2cccc(O)c2)nc2ccccc12,i,-4%,i,u,-24%
C[C@@H]1CN([C@@H](C)CO)C(=O)c2cc(Br)cnc2O[C@H]1CN(C)Cc1cccnc1,u,x,i,x,x
CCC(=O)NC(c1ccco1)c1cc(Cl)c2cccnc2c1O (centres undefined),u,u,u,-20%,2.6µM*
CC1(C(=O)Nc2ccc(Cl)c(C(F)(F)F)c2)Cc2c(-c3ccccc3)ccnc2O1 (centres undefined),i,x,i,x,x
COc1cc2c(cc1OC)C(C)N(C(C)=O)CC2 (centres undefined),i,4%,i,u,u
SMILES,KB-3-1 cytotox,MCF10A rereplic,KB-V1 MDR tox,ELG1 DNA repair,SW480 rerep
CC(=O)C1CCC2C3CCC4CC(=O)CCC4(C)C3C(O)CC12C (centres undefined),i,-1%,u,x,-3%
O=C(Nc1cccc(C(F)(F)F)c1)c1cc2nc(-c3ccc4c(c3)OCO4)cc(C(F)(F)F)n2n1,i,x,i,x,x
Cc1ccc(C(=O)Nc2cccc(O)c2)cc1S(=O)(=O)N1CCCCCC1,u,u,i,u,u
Cc1cccc(NC(=O)CN(C)C(=O)C2CC2)c1C,i,-6%,i,3%,-4%
CCc1ccc(NC(=O)N(Cc2ccco2)C(C)c2cccs2)cc1 (centres undefined),u,u,21µM*,1%,2%
Cc1ccc(-c2csc(NC(=O)c3ccc([N+](=O)[O-])o3)n2)cc1,u,4.1µM*,i,-3%,6.5µM*
N#Cc1ccc(CSc2nnc(-c3ccccn3)n2-c2ccccc2)cc1,i,u,i,-25%,0%
Cc1ccc(NC(=O)C2CCCN(c3ncnc4onc(C)c34)C2)c(Cl)c1 (centres undefined),2.6µM*,x,u,x,x
CCOc1ccccc1NC(=O)c1c(NCc2ccc(C)o2)sc2c1CCCCC2,i,x,i,x,x
O=C(Nc1ccccc1N1CCOCC1)c1ccc2ccccc2c1,i,7%,i,-1%,26%
CC(C)[C@@H]1Cc2[nH]c(=S)[nH]c(=O)c2[C@H](C)O1,8.2µM*,x,5.8µM*,x,x
COc1ccc(-c2cc(NC=O)c3ncc(-c4cc(OC)c(OC)c(OC)c4)n3c2)cc1,u,x,0.046µM*,x,x
O=S(=O)(c1ccc(Cl)c(NC(=S)N/N=C/c2ccc(O)cc2)c1)N1CCOCC1,u,u,21µM*,23µM*,18µM*
O=C1ON=C(c2ccc(Cl)cc2)/C1=C/c1ccc(O)cc1,i,u,21µM*,u,4%
Cc1ccc(S(=O)(=O)c2nnn3c2nc(N(C)Cc2ccccc2)c2cc(Cl)ccc23)cc1C,i,x,i,x,x
Cc1cccc(NC(=O)c2cccc(S(=O)(=O)N(C)C3CCCCC3)c2)n1,i,x,i,x,x
CC(=O)C1=C(c2cccc([N+](=O)[O-])c2)N(C(C)=O)n2c(C)nnc2S1,15µM*,23µM*,i,u,u
CCOC(=O)c1[nH]c2ccccc2c1NC(=O)c1ccc(OCC)cc1,i,x,i,x,x
CC(C)Cn1c(N)c(C(=O)COC(=O)c2ccccc2F)c(=O)n(C)c1=O,i,0%,i,u,-7%
O=C1C=C(Nc2cccnc2)c2ccccc2C1=O,8.2µM*,9.2µM*,u,x,6.5µM*
CC1CC(C)(C)CC2(C1)NC(=O)N(CC(=O)Nc1cc([N+](=O)[O-])ccc1F)C2=O (centres undefined),i,16%,i,0%,-10%
